Results filed as inconclusive are left out. Activity calls are given as the source filed them. The call rests on the fitted dose curve; in most records, active means well fitted curve in the direction sought with a large enough effect; inconclusive means small, poorly fitted or top-dose-only effect, or another doubt; inactive means no such curve, though single readings can be large; an effect the other way counts as inactive or inconclusive.
Tests used:
HACAT = assay: qHTS assay to identify novel small-molecules to repurpose for Merkel cell carcinoma treatment (AID 1296009); conditions: MCC and control cell lines, CellTiter-Glo viability, 72 h; at 44.8 µM (top of the series) unless noted; further: nearly all actives have a fitted effect of over 60% in size
In short: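 Cells were incubated with compound for 72 hr at 37 degree celsius before CellTiter-Glo addition. Luminescence was normalized with no-cell wells as full cytotoxicity and DMSO as baseline.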

C33A = assay: Primary qHTS to identify gynecologic anti-cancer compounds using libraries of approved drugs and bioactive compounds (AID 1345084); conditions: Gynecologic cancer cell panel viability, ATPlite luminescence, 48 h; series mostly up to 57.5 µM; further: on the % scale 0 is the no-effect control and ±100 the full control effect; nearly all actives have a fitted effect of over 55% in size
In short: (§1)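 Cells, 1,000 per well, plated 16 h, then exposed 48 h at 37 C to compounds. Viability by ATPlite luminescence after 15 min at room temperature.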

CAOV3 = assay: as above; conditions: Gynecologic cancer cell panel viability, ATPlite luminescence, 48 h; series mostly up to 57.5 µM
In short: as §1

CASKI = assay: as above; conditions: Gynecologic cancer cell panel viability, ATPlite luminescence, 48 h; series mostly up to 57.5 µM
In short: as §1

Es-2 = assay: as above; conditions: Gynecologic cancer cell panel viability, ATPlite luminescence, 48 h; series mostly up to 57.5 µM
In short: as §1

HeLa = assay: as above; conditions: Gynecologic cancer cell panel viability, ATPlite luminescence, 48 h; series mostly up to 57.5 µM
In short: as §1

Hek293T = assay: as above; conditions: Gynecologic cancer cell panel viability, ATPlite luminescence, 48 h, control line for the selectivity index; series mostly up to 57.5 µM
In short: as §1

JEG-3 = assay: as above; conditions: Gynecologic cancer cell panel viability, ATPlite luminescence, 48 h; series mostly up to 57.5 µM
In short: as §1

OV90 = assay: as above; conditions: Gynecologic cancer cell panel viability, ATPlite luminescence, 48 h; series mostly up to 57.5 µM
In short: as §1

PA-1 = assay: as above; conditions: Gynecologic cancer cell panel viability, ATPlite luminescence, 48 h; series mostly up to 57.5 µM
In short: as §1

SKOV3 = assay: as above; conditions: Gynecologic cancer cell panel viability, ATPlite luminescence, 48 h; series mostly up to 57.5 µM
In short: as §1

Tov-21-G = assay: as above; conditions: Gynecologic cancer cell panel viability, ATPlite luminescence, 48 h; series mostly up to 57.5 µM
In short: as §1

Tov112D = assay: as above; conditions: Gynecologic cancer cell panel viability, ATPlite luminescence, 48 h; series mostly up to 57.5 µM
In short: as §1

COc1cc(C(O)C2COC(c3ccc(OC4OC(CO)C(O)C(O)C4O)c(OC)c3)C2CO)ccc1O (stereo not drawn)
inactive: outcome (HACAT) inactive [at 17.4 µM] | Potency (C33A) | Potency (CAOV3) | outcome (CASKI) | Potency (Es-2) | Potency (HeLa) | Potency (Hek293T) | Potency (JEG-3) | Potency (OV90) | Potency (PA-1) | Potency (SKOV3) | Potency (Tov-21-G) | Potency (Tov112D)

NC1=NC2(c3cc(NC(=O)c4ccc(F)cn4)ccc3F)COCC2CS1 (stereo not drawn)
inactive: outcome (HACAT) | Potency (C33A) | Potency (CAOV3) | outcome (CASKI) | Potency (Es-2) | Potency (HeLa) | Potency (Hek293T) | Potency (JEG-3) | Potency (OV90) | Potency (PA-1) | Potency (SKOV3) | Potency (Tov-21-G) | Potency (Tov112D)

O=C(Nc1ccc(N2CCC(C(=O)N3CCOCC3)CC2)cc1)c1cnc(Oc2ccccc2)nc1
inactive: outcome (HACAT) | Potency (C33A) | Potency (CAOV3) | outcome (CASKI) | Potency (Es-2) | Potency (HeLa) | Potency (Hek293T) | Potency (JEG-3) | Potency (OV90) | Potency (PA-1) | Potency (SKOV3) | Potency (Tov-21-G) | Potency (Tov112D)

CC(=O)c1[nH]cc(CCC(=O)O)c1CC(=O)O
inactive: outcome (HACAT) | Potency (C33A) | Potency (CAOV3) | outcome (CASKI) | Potency (Es-2) | Potency (HeLa) | Potency (Hek293T) | Potency (JEG-3) | Potency (OV90) | Potency (PA-1) | Potency (SKOV3) | Potency (Tov-21-G) | Potency (Tov112D)

C=C1CC[C@@H]2[C@](C)(CO)[C@H](O[C@@H]3O[C@H](CO)[C@@H](O)[C@H](O)[C@H]3O)CC[C@@]2(C)[C@@H]1C/C=C1/C(=O)OC[C@H]1O
inactive: outcome (HACAT) inactive [at 17.4 µM] | Potency (C33A) | Potency (CAOV3) | outcome (CASKI) | Potency (Es-2) | Potency (HeLa) | Potency (Hek293T) | Potency (JEG-3) | Potency (OV90) | Potency (PA-1) | Potency (SKOV3) | Potency (Tov-21-G) | Potency (Tov112D)

Cc1cn(C[C@H](N)C(=O)O)c(=O)n(Cc2ccsc2C(=O)O)c1=O
inactive: outcome (HACAT) | Potency (C33A) | Potency (CAOV3) | outcome (CASKI) | Potency (Es-2) | Potency (HeLa) | Potency (Hek293T) | Potency (JEG-3) | Potency (OV90) | Potency (PA-1) | Potency (SKOV3) | Potency (Tov-21-G) | Potency (Tov112D)

Cc1ncc([N+](=O)[O-])n1C[C@H](O)CN1CCOCC1
inactive: outcome (HACAT) | Potency (C33A) | Potency (CAOV3) | outcome (CASKI) | Potency (Es-2) | Potency (HeLa) | Potency (Hek293T) | Potency (JEG-3) | Potency (OV90) | Potency (PA-1) | Potency (SKOV3) | Potency (Tov-21-G) | Potency (Tov112D)

C[C@H](/C=C/[C@@]1(O)[C@H](C)CC(=O)CC1(C)C)O[C@@H]1O[C@H](CO[C@@H]2OC[C@@H](O)[C@H](O)[C@H]2O)[C@@H](O)[C@H](O)[C@H]1O
inactive: outcome (HACAT) inactive [at 17.4 µM] | Potency (C33A) | Potency (CAOV3) | outcome (CASKI) | Potency (Es-2) | Potency (HeLa) | Potency (Hek293T) | Potency (JEG-3) | Potency (OV90) | Potency (PA-1) | Potency (SKOV3) | Potency (Tov-21-G) | Potency (Tov112D)

Oc1ccc2c(-c3c(-c4ccccn4)nn4c3CCC4)ccnc2c1
inactive: outcome (HACAT) | Potency (C33A) | Potency (CAOV3) | outcome (CASKI) | Potency (Es-2) | Potency (HeLa) | Potency (Hek293T) | Potency (JEG-3) | Potency (OV90) | Potency (PA-1) | Potency (SKOV3) | Potency (Tov-21-G) | Potency (Tov112D)

COc1cc2c(cc1O)C(c1ccc(O)cc1)C(C)C(C)C2 (stereo not drawn)
inactive: outcome (HACAT) | Potency (C33A) | Potency (CAOV3) | outcome (CASKI) | Potency (Es-2) | Potency (HeLa) | Potency (Hek293T) | Potency (JEG-3) | Potency (OV90) | Potency (PA-1) | Potency (SKOV3) | Potency (Tov-21-G) | Potency (Tov112D)

Cc1occc(=O)c1O[C@@H]1O[C@H](CO[C@@H]2OC[C@](O)(CO)[C@H]2O)[C@@H](O)[C@H](O)[C@H]1O
inactive: outcome (HACAT) inactive [at 17.4 µM] | Potency (C33A) | Potency (CAOV3) | outcome (CASKI) | Potency (Es-2) | Potency (HeLa) | Potency (Hek293T) | Potency (JEG-3) | Potency (OV90) | Potency (PA-1) | Potency (SKOV3) | Potency (Tov-21-G) | Potency (Tov112D)

C/C=C(/C)C(=O)O[C@@H]1C[C@@H](OC(=O)/C(C)=C\C)[C@@]2(C)C3C(=O)C=C(C)C2C3C1(C)C
inactive: outcome (HACAT) inactive [at 17.4 µM] | Potency (C33A) | Potency (CAOV3) | outcome (CASKI) | Potency (Es-2) | Potency (HeLa) | Potency (Hek293T) | Potency (JEG-3) | Potency (OV90) | Potency (PA-1) | Potency (SKOV3) | Potency (Tov-21-G) | Potency (Tov112D)

CCC(C)/C=C(C)/C=C/C1=CC2=C(Cl)C(=O)C(C)(OC(C)=O)C(=O)C2=CN1C(CC(=O)O)C(=O)O (stereo not drawn)
inactive: outcome (HACAT) inactive [at 17.4 µM] | Potency (C33A) | Potency (CAOV3) | outcome (CASKI) | Potency (Es-2) | Potency (HeLa) | Potency (Hek293T) | Potency (JEG-3) | Potency (OV90) | Potency (PA-1) | Potency (SKOV3) | Potency (Tov-21-G) | Potency (Tov112D)

COc1cccc2c1c(O)c(C(=O)N(C)c1ccc(C(F)(F)F)cc1)c(=O)n2C
inactive: outcome (HACAT) | Potency (C33A) | Potency (CAOV3) | outcome (CASKI) | Potency (Es-2) | Potency (HeLa) | Potency (Hek293T) | Potency (JEG-3) | Potency (OV90) | Potency (PA-1) | Potency (SKOV3) | Potency (Tov-21-G) | Potency (Tov112D)

CC(=O)OC1CC(C(C)(C)O)OC2CCC3(C)OC4=C(C(=O)C=C5C(C)C(OC(C)=O)C6(C)C(C)OC546)C(O)C3C12C (stereo not drawn)
inactive: outcome (HACAT) inactive [at 17.4 µM] | Potency (C33A) | Potency (CAOV3) | outcome (CASKI) | Potency (Es-2) | Potency (HeLa) | Potency (Hek293T) | Potency (JEG-3) | Potency (OV90) | Potency (PA-1) | Potency (SKOV3) | Potency (Tov-21-G) | Potency (Tov112D)

CCc1cccc2c3c([nH]c12)[C@@](CC)(CC(=O)O)OCC3
inactive: outcome (HACAT) | Potency (C33A) | Potency (CAOV3) | outcome (CASKI) | Potency (Es-2) | Potency (HeLa) | Potency (Hek293T) | Potency (JEG-3) | Potency (OV90) | Potency (PA-1) | Potency (SKOV3) | Potency (Tov-21-G) | Potency (Tov112D)

C=C1CC2C3(C)C(O)CC(=O)C(C)(C)C3C(O)C(OC(C)=O)C2(C)C2C(=O)OC(C)(C(=O)OC)C(=O)C12C (stereo not drawn)
inactive: outcome (HACAT) inactive [at 17.4 µM] | Potency (C33A) | Potency (CAOV3) | outcome (CASKI) | Potency (Es-2) | Potency (HeLa) | Potency (Hek293T) | Potency (JEG-3) | Potency (OV90) | Potency (PA-1) | Potency (SKOV3) | Potency (Tov-21-G) | Potency (Tov112D)

CC(C)(O)[C@@H]1CC[C@]2(CO)[C@@H](O)CC[C@](C)(O)[C@H]2[C@@H]1O[C@@H]1O[C@H](CO)[C@@H](O)[C@H](O)[C@H]1O
inactive: outcome (HACAT) inactive [at 17.4 µM] | Potency (C33A) | Potency (CAOV3) | outcome (CASKI) | Potency (Es-2) | Potency (HeLa) | Potency (Hek293T) | Potency (JEG-3) | Potency (OV90) | Potency (PA-1) | Potency (SKOV3) | Potency (Tov-21-G) | Potency (Tov112D)

COc1c2cc(c(O[C@@H]3O[C@H](CO)[C@@H](O)[C@H](O)[C@H]3O)c1OC)CCCCC(O)CCc1ccc(O)c-2c1 (stereo partly drawn)
inactive: outcome (HACAT) inactive [at 17.4 µM] | Potency (C33A) | Potency (CAOV3) | outcome (CASKI) | Potency (Es-2) | Potency (HeLa) | Potency (Hek293T) | Potency (JEG-3) | Potency (OV90) | Potency (PA-1) | Potency (SKOV3) | Potency (Tov-21-G) | Potency (Tov112D)

C[C@@H]1CC[C@]2(C(=O)O[C@@H]3O[C@H](CO[C@@H]4O[C@H](CO)[C@@H](O[C@@H]5O[C@@H](C)[C@H](O)[C@@H](O)[C@H]5O)[C@H](O)[C@H]4O)[C@@H](O)[C@H](O)[C@H]3O)CC[C@]3(C)C(=CCC4[C@@]5(C)C[C@@H](O)[C@H](O)[C@@](C)(CO)C5CC[C@]43C)C2[C@H]1C (stereo partly drawn)
inactive: outcome (HACAT) inactive [at 9.27 µM] | activity change, negative = cytotoxicity (C33A) -0.2% [at 11.6 µM] | activity change, negative = cytotoxicity (CAOV3) -4.15% [at 11.6 µM] | activity change, negative = cytotoxicity (CASKI) 20.3% [at 11.6 µM] | activity change, negative = cytotoxicity (Es-2) -3.91% [at 11.6 µM] | activity change, negative = cytotoxicity (HeLa) 11% [at 11.6 µM] | activity change, negative = cytotoxicity (Hek293T) -0.706% [at 11.6 µM] | activity change, negative = cytotoxicity (JEG-3) 0.915% [at 11.6 µM] | activity change, negative = cytotoxicity (OV90) -1.43% [at 11.6 µM] | activity change, negative = cytotoxicity (PA-1) 6.43% [at 11.6 µM] | activity change, negative = cytotoxicity (SKOV3) 21.1% [at 11.6 µM] | activity change, negative = cytotoxicity (Tov-21-G) 3.06% [at 11.6 µM] | activity change, negative = cytotoxicity (Tov112D) 3.29% [at 11.6 µM]

CSC(=O)OCC1=C[C@@H]2OC(=O)C3=CO[C@@H](O[C@@H]4O[C@H](CO)[C@@H](O)[C@H](O)[C@H]4O)[C@H]1[C@@H]32
inactive: outcome (HACAT) inactive [at 17.4 µM] | Potency (C33A) | Potency (CAOV3) | outcome (CASKI) | Potency (Es-2) | Potency (HeLa) | Potency (Hek293T) | Potency (JEG-3) | Potency (OV90) | Potency (PA-1) | Potency (SKOV3) | Potency (Tov-21-G) | Potency (Tov112D)

— PubChem BioAssay (NCATS)
